Screens (PubChem)
MPTP inh = mitochondrial permeability transition pore inhibitors, primary screen, biochemical, isolated mouse mitochondria, absorbance; Ca2+ swelling absorbance, 30 min; hit rate 1.4% among 360,000; AID 602449, 2012; inhibition, % at 10 µM;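 active = inhibition of 50% or more, scaled per plate between neutral and stimulator controls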
Beta apoptosis = inhibitors of cytokine-induced beta cell apoptosis, primary screen, luminescence; protection from apoptosis, % (test concentration not listed); hit rate 0.8% among 300,000; INS-1E cytokine-induced death, ATP luminescence, 48 h; percent of positive-control rescue, neutral wells zero;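 active = Every replicate reaches about 75%, or at least half do and their mean reaches it too, limit read from the data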;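 note: higher means more ATP so stronger rescue from cytokine killing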
Gli-Sufu block = Gli-Sufu pathway antagonists, primary screen, luciferase luminescence, Sufu-KO-LIGHT cells, uHTS | Sufu-KO-LIGHT fibroblasts, Gli luciferase reporter luminescence | inhibition, % at 5 µM | hit rate 0.74% among 340,000 | AID 588413, 2011;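 active = inhibition above about 55%, limit read from the data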
GRIN3A LBD mod = binders of NR3A ligand-binding domain, primary screen, biophysical, differential scanning fluorimetry, uHTS | Glutamate receptor ionotropic, NMDA 3A (GRIN3A) ligand-binding domain | NR3A LBD differential scanning fluorimetry, Tm shift; 0% = protein alone, 100% = glycine-bound protein | hit rate 2.5% among 340,000 | Tm shift relative to glycine control, % at 25 µM;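 active = melting temperature shift of at least 10% of the positive control shift, at one fixed dose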
CSC inhib = cancer stem cell viability inhibitors, primary screen, luminescence; hit rate 1.1% among 300,000; cancer stem cell-like cells viability; inhibition, % at 7.5 µM; in the data active = inhibition above about 75%; tested in HMLE shEcad cells
Mdm2 MdmX PPI = inhibitors of human Mdm2-MdmX association, primary screen, cell-based, luminescence, split luciferase, SaOS-2, uHTS; Protein Mdm4 (Homo sapiens) + E3 ubiquitin-protein ligase Mdm2 (Homo sapiens), …; SaOS-2 split-luciferase Mdm2/MdmX complementation; inhibition, % at 8 µM; hit rate 3% among 330,000; AID 485346, 2010;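 active = inhibition of at least 50% at 8 µM in the primary screen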
Target sequence (O15151 whole entry, looked up): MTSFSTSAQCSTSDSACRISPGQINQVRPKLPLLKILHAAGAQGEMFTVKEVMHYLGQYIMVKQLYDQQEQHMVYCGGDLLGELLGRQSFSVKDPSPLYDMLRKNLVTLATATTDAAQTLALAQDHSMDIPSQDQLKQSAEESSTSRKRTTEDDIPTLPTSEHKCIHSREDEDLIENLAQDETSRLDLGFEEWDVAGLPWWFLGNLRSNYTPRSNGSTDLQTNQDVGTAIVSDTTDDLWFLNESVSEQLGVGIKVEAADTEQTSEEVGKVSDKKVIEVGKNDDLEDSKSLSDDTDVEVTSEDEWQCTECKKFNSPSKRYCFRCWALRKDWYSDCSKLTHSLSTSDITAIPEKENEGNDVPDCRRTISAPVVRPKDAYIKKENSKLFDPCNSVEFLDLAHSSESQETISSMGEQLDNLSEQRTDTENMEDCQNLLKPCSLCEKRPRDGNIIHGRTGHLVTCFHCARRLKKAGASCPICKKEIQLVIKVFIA
Target sequence (Q00987 whole entry, looked up): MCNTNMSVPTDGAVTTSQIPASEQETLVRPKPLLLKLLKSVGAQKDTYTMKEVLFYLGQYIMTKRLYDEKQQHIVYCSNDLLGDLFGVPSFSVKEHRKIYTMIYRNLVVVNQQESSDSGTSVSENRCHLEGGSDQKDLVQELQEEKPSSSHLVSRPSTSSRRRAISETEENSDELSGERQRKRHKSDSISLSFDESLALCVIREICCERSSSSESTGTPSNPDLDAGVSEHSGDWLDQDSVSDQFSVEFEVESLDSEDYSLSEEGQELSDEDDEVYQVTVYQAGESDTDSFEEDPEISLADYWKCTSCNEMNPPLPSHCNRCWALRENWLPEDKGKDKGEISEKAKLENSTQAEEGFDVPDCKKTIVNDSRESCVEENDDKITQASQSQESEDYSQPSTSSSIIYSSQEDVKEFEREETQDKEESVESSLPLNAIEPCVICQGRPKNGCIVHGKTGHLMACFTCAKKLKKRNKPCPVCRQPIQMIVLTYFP
Mdm2-MdmX conf = Mdm2-MdmX complex disruptors, retested hits, confirmation, luminescence, single concentration | hit rate 55% among 10,000 | shares compounds with Mdm2 MdmX PPI | Mdm2-MdmX binding, luminescent assay | inhibition, % at 8 µM; in the data active = inhibition above about 40%
FLuc counter = full-length luciferase signal inhibition, confirmation, counter-screen for Mdm2/MdmX interaction inhibitor project, cell-based, single concentration, SaOS-2; hit rate 77% among 6,200; inhibition, % at 8 µM; SaOS-2 full-length luciferase counterscreen, luminescence; shares compounds with Mdm2 MdmX PPI;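 active = mean inhibition at 8 µM reaching about 37%, which flags the compound as non-specific, limit read from the data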;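 note: p53-null SaOS-2 cells with luciferase driven by a doxycycline-inducible promoter; compound on cells about two nights before reading with doxycycline added after day one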
Each line names hits and unclear results; the compound was inactive in the other large screens (follow-up assays come after a bar, where shown). This is a sample that favours compounds with a hit; in the whole collection about 6.6% have one here.

CC1CCN(c2ccc3nnc(CCC(=O)NC(C)C)n3n2)CC1	none
Cc1cnc(C(=O)OC(C)C(=O)NCc2ccccc2)cn1 (stereo not given)	none
CCCCc1cc(=O)oc2cc(C)cc(OCC(=O)N[C@@H](CSCc3ccccc3)C(=O)O)c12	none (no result: Beta apoptosis)
COCCn1c(=S)[nH]c2cc(C(=O)NC3CCCCC3C)ccc2c1=O (stereo not given)	none (no result: Beta apoptosis, Gli-Sufu block, GRIN3A LBD mod, CSC inhib, Mdm2 MdmX PPI)
CCOc1ccc(-c2nc(N)ncc2Oc2cccc(OC)c2)c(O)c1	Mdm2 MdmX PPI 66 | Mdm2-MdmX conf 42 | FLuc counter 62
CCCc1c(C(=O)Nc2ccc(C(F)(F)F)cc2)cnn1-c1ccccc1	none
CC1(c2nnnn2Cc2ccccc2)CCC(=O)N1Cc1cccnc1 (stereo not given)	none (no result: Beta apoptosis, Gli-Sufu block, GRIN3A LBD mod, CSC inhib, Mdm2 MdmX PPI)
CCOc1ccccc1N1CCN(C(=O)c2cc(-c3cc(OC)ccc3OC)nc3ccccc23)CC1	Mdm2 MdmX PPI 73 | Mdm2-MdmX conf 46 | FLuc counter 62
Nc1ccn(CCCNC2CCN(Cc3ccccc3)CC2)c(=O)n1	none (no result: Beta apoptosis, Gli-Sufu block, GRIN3A LBD mod, CSC inhib, Mdm2 MdmX PPI)
O=[N+]([O-])c1ccccc1-c1cc(-c2ccccc2O)n[nH]1	none (no result: Beta apoptosis, CSC inhib)
CCCOc1ccc(-c2c(=O)n(O)c3ccccc3[n+]2[O-])cc1	none
CC(C)n1cc(/C=C/c2cc[n+](C)cc2)c2ccccc21	Gli-Sufu block 71, Mdm2 MdmX PPI 63 (no result: Beta apoptosis, CSC inhib) | Mdm2-MdmX conf inactive
COc1ccc2c(c1)O[C@H](c1ccc3c(c1)OCO3)[C@@H](OC(=O)Nc1cc(OC)c(OC)c(OC)c1)C2=O	Mdm2 MdmX PPI 61 (no result: MPTP inh, Beta apoptosis, Gli-Sufu block, GRIN3A LBD mod) | Mdm2-MdmX conf 62 | FLuc counter 67
COc1cccc(-c2cc(=O)c3cc(NC(=O)c4ccc(N(C)C)cc4)ccc3[nH]2)c1	CSC inhib inconclusive, Mdm2 MdmX PPI 65 (no result: MPTP inh) | Mdm2-MdmX conf 60 | FLuc counter 71
COc1cccc(/C=C/c2ccc3cccc(O)c3n2)c1	Mdm2 MdmX PPI 62 | Mdm2-MdmX conf inactive
O=C(Oc1ccccc1)c1ccccc1	none (no result: Beta apoptosis, CSC inhib, Mdm2 MdmX PPI)
COc1ccc(-n2nc(C(=O)NCC(=O)Nc3cccc(Cl)c3)c3ccccc3c2=O)cc1OC	Mdm2 MdmX PPI 80 (no result: CSC inhib) | Mdm2-MdmX conf 48 | FLuc counter 37
COc1cccc(-n2cc(C(=O)NCCCOC(C)C)c3ccccc3c2=O)c1	none
COc1ccc2[nH]c3c4c(ccc3c2c1)C(=O)C=CC4=O	Mdm2 MdmX PPI 75 (no result: Beta apoptosis, CSC inhib) | Mdm2-MdmX conf 80 | FLuc counter inactive
CCC(C)Sc1cccc(-c2nc3ccc(Cl)cn3c2NCc2ccccc2)c1 (stereo not given)	Mdm2 MdmX PPI 66 | Mdm2-MdmX conf inactive
CCCCn1c(N)c(N(CCC(C)C)C(=O)CSc2nc3ccccc3n2C)c(=O)[nH]c1=O	none (no result: Beta apoptosis, CSC inhib, Mdm2 MdmX PPI)
CCCOc1ccc(-c2c(C(=O)N/N=C(\C)c3cccnc3)nnn2-c2nonc2N)cc1	none (no result: Beta apoptosis)
CC(=O)N1CCC2(CC1)C/C(=N\NC(=S)Nc1ccc(C)cc1)c1cc(O)ccc1O2	Mdm2 MdmX PPI 75 | Mdm2-MdmX conf 40 | FLuc counter 93
Nc1nonc1-n1nnc(C(=O)N/N=C/c2ccccc2Cl)c1CN1CCOCC1	none
Cc1ccc(NC(=O)COc2coc(CN3CCc4ccccc43)cc2=O)cc1Cl	Mdm2 MdmX PPI 62 | Mdm2-MdmX conf inactive
Cc1ccc(C)n1-c1ccccc1N1CCCCC1	none (no result: Beta apoptosis, CSC inhib)
CC1CCC(C(C)C)C(OC(=O)C[n+]2cc(-c3ccc(Cl)cc3)n3c2CCCCC3)C1 (stereo not given)	Beta apoptosis 106.3, Gli-Sufu block 65.0, Mdm2 MdmX PPI 85.2 | Mdm2-MdmX conf 74.3 | FLuc counter 36.5
COCCN1C[C@@H](CO)O[C@@H](n2cnc3c(NC4CC4)ncnc32)C1	none (no result: Beta apoptosis, Gli-Sufu block, GRIN3A LBD mod, CSC inhib, Mdm2 MdmX PPI)
COc1cccc(-c2ccc3ncnc(NCc4cccc(C)c4)c3c2)c1	none
CCN(CC)CCN(Cc1cc2ccc(C)c(C)c2[nH]c1=O)C(=S)NCc1ccco1	Mdm2 MdmX PPI 88 | Mdm2-MdmX conf 54 | FLuc counter 82
CC1CCN(CCOCCOc2ccc(Br)cc2Cl)CC1	Mdm2 MdmX PPI 52.5 (no result: CSC inhib) | Mdm2-MdmX conf inactive
NC(=O)C1CCN(C(=O)CN2C(=O)c3ccccc3S2(=O)=O)CC1	none
Cc1ccc(-c2csc(NC(=S)NC(=O)/C=C/c3ccco3)n2)cc1	GRIN3A LBD mod 17, Mdm2 MdmX PPI 59 | Mdm2-MdmX conf 51 | FLuc counter 59
Cc1ccc(-c2nn3c(C)nnc3c3ccccc23)cc1S(=O)(=O)NC(C)c1ccccc1 (stereo not given)	Mdm2 MdmX PPI 62 | Mdm2-MdmX conf inactive
O=C(CNc1cccc(C(F)(F)F)c1)Nc1cccc(S(=O)(=O)N2CCCC2)c1	none
Cc1ccccc1CS(=O)(=O)c1cnc2ccccc2n1	Mdm2 MdmX PPI 55 | Mdm2-MdmX conf inactive
Oc1ccc(Br)cc1-c1cc(-c2ccc(Cl)cc2)n[nH]1	Beta apoptosis 92, GRIN3A LBD mod 42, Mdm2 MdmX PPI 85 | Mdm2-MdmX conf inactive | FLuc counter inactive
CCc1ccc(C(C)NC(=O)/C=C/c2ccc(Br)cc2)cc1 (stereo not given)	none (no result: CSC inhib)
CN1CCN(CC/C=C2/c3ccccc3Sc3ccc(S(=O)(=O)N(C)C)cc32)CC1	Mdm2 MdmX PPI 67 | Mdm2-MdmX conf inactive
CCOC(=O)C1(Cc2cccc(OC)c2)CCCN(C(=O)c2cc(C)on2)C1 (stereo not given)	none
CC[C@H](C)Cc1cn([C@@H](CCCN=C(NC(=O)OC(C)(C)C)NC(=O)OC(C)(C)C)C(=O)NCCCCCCCCCCC(=O)N2CCN(C(=O)OC(C)(C)C)CC2)nn1	Mdm2 MdmX PPI 66 | Mdm2-MdmX conf inactive
O=C1[C@@H](Oc2ccccc2)[C@@H](c2ccccc2)N1c1cccnc1	none (no result: Beta apoptosis, CSC inhib, Mdm2 MdmX PPI)
O=C(Nc1cccnc1)OC1CCCC1	none
C[C@@H]1[C@H]2[C@@H]3CC[C@@H](C3)[C@H]2CN[C@H]1c1cn(Cc2ccccc2)c2ccccc12	Mdm2 MdmX PPI 54 (no result: Beta apoptosis, CSC inhib) | Mdm2-MdmX conf inactive
